The values that follow come from PubChem BioAssay.

Assay [1] can be described thus: inhibitors of TNFa-induced NFkB p65 translocation, primary screen, imaging, HUVEC, MLSMR starter and 10KST1 sets (AID 438;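 active = inhibition above 20% together with a positive visual image hit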;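 also: compound added about 3h40 before a 20 min TNFalpha stimulation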;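 as to inhibition: signal is the nuclear over cytoplasmic p65 intensity ratio per well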). To be noted: HUVEC TNFa-induced p65 nuclear translocation; cell count: measured here: nuclei count (cytotoxicity indicator), at 2.08 µM; inhibition: at 2 µM, stronger effect = higher value, 0% TNFa-plus-vehicle, 100% no-TNFa wells.
Assay [2] can be described thus: inhibitors of mutant huntingtin aggregation, primary screen, imaging, exon1htt(103Q)mCFP cells, high-content imaging (AID 483;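 active = visual image review flags a hit and inhibition of aggregation exceeds 20%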;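 also: compound exposure lasted 3 days before fixation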;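 as to nuclei count: percent of the per-plate median nuclei count of sample wells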). Particulars: exon1htt(103Q)mCFP cell line, aggregate imaging, at 2 µM; inhibition of aggregation: stronger effect = higher value; nuclei count: measured here: cell count, toxicity.
Assay [3] can be described thus: inhibitors of E-selectin induction by TNFa, primary screen, imaging, HUVEC, immunofluorescence, MLSMR starter and 10KST1 sets (AID 487;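 active = visually confirmed hit in the image check and inhibition above 20%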;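 as to inhibition: signal is fraction of cell area covered by stained E-selectin grains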;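 as to nuclei count: 100% = median nuclei count of all wells on the same plate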). To be noted: HUVEC TNFalpha-induced E-selectin immunofluorescence imaging, at 2 µM; inhibition: stronger effect = higher value; nuclei count: measured here: cell number, toxicity.
The target in assay [4] is Voltage-gated potassium channel subunit beta-2 (Rattus norvegicus) (UniProt P62483). Briefly: KvBeta enzyme negative modulators, primary screen, biochemical, NADPH fluorescence (AID 622;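 active = fluorescence slope higher than the sample average by over 3 SD, cut at about -0.22 in these data, passing the limit was not always enough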;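 also: slope of raw intensity against log time taken from 70 to 1610 s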). Particulars: recombinant KvBeta, 4-cyanobenzaldehyde reduction, at 10 µM, stronger effect = higher value.
Assay [5] shares this target. Briefly: KvBeta positive modulators, primary screen, biochemical, NADPH fluorescence (AID 623;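 active = NADPH fluorescence slope more negative than the mean of all samples by about 3 SD, 99.7% confidence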;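 also: fluorescence intensity change per second fitted from 20 to 320 s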). To be noted: Recombinant KvBeta, NADPH fluorescence decrease slope, 10 min; at 10 µM; stronger effect = lower value.
Assay [6] concerns the target Alpha-2C adrenergic receptor (Homo sapiens) (UniProt P18825). Briefly: modulators of alpha2C/GIRK thallium flux, primary screen, cell-based, HEK293 alpha2C/GIRK1/2 (AID 624;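 active = fluorescence slope after compound addition differing from the mean of all screened samples at 99.7% confidence, in either direction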;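 also: slope of fluorescence ratio to pre-addition baseline per second over 15 to 24 s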). Particulars: thallium flux BTC fluorescence, at 10 µM, actives lie on both sides.
Assay [7] in a line: inhibitors of Sendai virus-induced IRF3 signaling, primary screen, TLR/RLR signaling modifier project, cell-based, Sendai virus stimulus, luciferase, 10K MLSCN set (AID 602276;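 active = inhibition at or above 50% at 10 µM; inactive = inhibition below 50%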;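 also: firefly luciferase from ISG56 promoter only with Renilla not read in this screen; 0% = Sendai virus plus DMSO and 100% = medium plus DMSO without virus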). Particulars: HEK293 RL24 IRF3 luciferase reporter, at 10 µM, stronger effect = higher value. For orientation: Reporter assays use an easily measured gene product as a stand-in for the process of interest.
Assay [8] in a line: inhibitors of poly I:C-induced TLR3 signaling, primary screen, cell-based, poly I:C stimulus, luciferase, 10K MLSCN set (AID 602277). To be noted: HEK293-TLR3 RL24 IRF3 luciferase reporter, at 10 µM, stronger effect = higher value.

Active and inactive are the calls of the source.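 The calls were made as follows, unless noted: active = inhibition of the reporter signal at or above 50%; inactive = inhibition below 50%.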

Sequence of Alpha-2C adrenergic receptor (Homo sapiens) (P18825 whole entry, looked up): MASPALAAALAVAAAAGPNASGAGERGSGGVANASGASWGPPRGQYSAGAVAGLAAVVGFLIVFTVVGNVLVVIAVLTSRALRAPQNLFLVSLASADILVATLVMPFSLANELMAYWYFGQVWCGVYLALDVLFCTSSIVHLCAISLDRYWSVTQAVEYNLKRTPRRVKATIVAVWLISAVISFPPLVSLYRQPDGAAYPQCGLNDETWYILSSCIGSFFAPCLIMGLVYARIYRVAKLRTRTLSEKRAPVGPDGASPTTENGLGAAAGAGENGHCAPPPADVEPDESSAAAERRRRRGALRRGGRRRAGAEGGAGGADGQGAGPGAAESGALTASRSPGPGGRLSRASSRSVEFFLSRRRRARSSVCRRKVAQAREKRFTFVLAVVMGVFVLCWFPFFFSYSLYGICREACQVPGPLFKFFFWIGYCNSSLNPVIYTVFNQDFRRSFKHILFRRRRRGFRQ
Sequence of Voltage-gated potassium channel subunit beta-2 (Rattus norvegicus) (P62483 whole entry, looked up): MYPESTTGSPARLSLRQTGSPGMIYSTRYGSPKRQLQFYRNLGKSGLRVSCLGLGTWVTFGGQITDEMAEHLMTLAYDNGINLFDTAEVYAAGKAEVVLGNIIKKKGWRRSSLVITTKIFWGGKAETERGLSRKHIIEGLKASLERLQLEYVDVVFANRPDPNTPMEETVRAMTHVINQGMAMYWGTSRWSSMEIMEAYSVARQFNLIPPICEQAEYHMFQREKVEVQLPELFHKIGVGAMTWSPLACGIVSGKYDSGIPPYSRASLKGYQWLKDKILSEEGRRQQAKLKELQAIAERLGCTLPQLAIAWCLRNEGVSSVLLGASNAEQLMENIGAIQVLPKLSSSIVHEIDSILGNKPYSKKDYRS

Broadly, the inhibition is the relative decrease from the control value, in per cent. For the compound `CC1Cc2ccccc2N1C(=O)CSc1nnc2n1C(C)(C)Cc1ccccc1-2` (stereo not given), the cell count in assay [1] came out at 247. Further, the inhibition in assay [1] was -0.2% (inactive); in assay [3], 5.5% (inactive); in assay [7], 5.38% (inactive); in assay [8], -63.7% (inactive). Also, in assay [2], the inhibition of aggregation was 21.8% (inactive). For the same compound, the nuclei count was 84.2% in assay [2] and 69.7% in assay [3]. In addition, the fluorescence slope in assay [4] was -0.434 (inactive). Besides, in assay [5], the NADPH fluorescence slope was 2.5e-05 (inactive). Moreover, in assay [6], the slope is 0.00483 (inactive).

Consider `Cc1cccc(N(CC(=O)Nc2ccc(CC#N)cc2)S(C)(=O)=O)c1`, for which the cell count in assay [1] came out at 487. Further, the inhibition in assay [1] is -15.7% (inactive); in assay [3], -87.9% (inactive); in assay [7], 16.7% (inactive); in assay [8] it was 28.7% (inactive). In addition, the inhibition of aggregation in assay [2] is -17.9% (inactive). In addition, the figures for the nuclei count in assay [2] and in assay [3] were 106% and 109%, respectively. Also, in assay [4], the fluorescence slope was -0.483 (inactive). For the same compound, in assay [5], the NADPH fluorescence slope was -2.6e-05 (inactive). In assay [6], the slope is 0.00518 (inactive).

Turning to `CC(C)c1ccc(C(O)c2cnc(C(C)C)n2C)cc1` (stereo not given), in assay [1], the cell count was 723. For the same compound, the inhibition is 6.9% (inactive) in assay [1], -93.9% (inactive) in assay [3], -10.5% (inactive) in assay [7] and -5.66% (inactive) in assay [8]. Besides, in assay [2], the inhibition of aggregation is -27.2% (inactive). Besides, the nuclei count in assay [2] turned out to be 50.5%; in assay [3], 106%. Besides, the fluorescence slope in assay [4] was -0.552 (inactive). For the same compound, the NADPH fluorescence slope in assay [5] was -3.1e-05 (inactive). Besides, the slope in assay [6] was 0.00678 (inactive).

`O=C(Nc1ccc(O)cc1)C1CCCN1S(=O)(=O)c1ccc(F)cc1` (stereo not given): the cell count in assay [1] is 598. For the same compound, the inhibition in assay [1] was -2.1% (inactive); in assay [3], -33.3% (inactive); in assay [7], 8.7% (inactive); in assay [8] it was 9.85% (inactive). The inhibition of aggregation in assay [2] is -9.8% (inactive). The nuclei count in assay [2] was determined as 90%; in assay [3], 119%. For the same compound, the fluorescence slope in assay [4] is -0.497 (inactive). Besides, the NADPH fluorescence slope in assay [5] is -2.5e-05 (inactive). The slope in assay [6] is 0.00664 (inactive).

As to `COc1ccc(CCNc2oc(-c3ccco3)nc2C#N)cc1`, the cell count in assay [1] came to 560. Further, the inhibition in assay [1] was 15.1% (inactive); in assay [3] it was 35.2% (inactive); in assay [7], -0.514% (inactive); in assay [8] it was -18.9% (inactive). The inhibition of aggregation in assay [2] is 0.7% (inactive). Further, the nuclei count in assay [2] turned out to be 103%; in assay [3], 84.1%. In addition, in assay [4], the fluorescence slope is -0.605 (inactive). Besides, the NADPH fluorescence slope in assay [5] is -3.5e-05 (inactive). The slope in assay [6] is 0.00388 (inactive).

Turning to `O=C1CC(Sc2nnc(-c3ccccc3)o2)C(=O)N1c1ccccc1` (stereo not given), the cell count in assay [1] came to 677. For the same compound, the inhibition in assay [1] was -1.1% (inactive); in assay [3], -12.2% (inactive); in assay [7], 4.52% (inactive); in assay [8] it was 3.11% (inactive). In assay [2], the inhibition of aggregation is 3.6% (inactive). For the same compound, the values for the nuclei count in assay [2] and in assay [3] were 105% and 91.1%, respectively. The fluorescence slope in assay [4] is -0.404 (inactive). Moreover, the NADPH fluorescence slope in assay [5] was -6.5e-05 (inactive). The slope in assay [6] is 0.00487 (inactive).

As to `O=S(=O)(Nc1cccnc1)c1ccc2c(c1)OCCO2`, the cell count in assay [1] turned out to be 337. Besides, the inhibition in assay [1] is 10.2% (inactive); in assay [3] it was 16.8% (inactive); in assay [7] it was 13.5% (inactive); in assay [8], 17.6% (inactive). In assay [2], the inhibition of aggregation is 5.2% (inactive). Besides, the values for the nuclei count in assay [2] and in assay [3] were 88.2% and 92%, respectively. Further, the fluorescence slope in assay [4] is -0.393 (inactive). Further, the NADPH fluorescence slope in assay [5] is -4.2e-05 (inactive). For the same compound, in assay [6], the slope is 0.00465 (inactive).

Consider `O=C(c1ccccc1)N1CCN(CC2CC=CCC2)CC1` (stereo not given), for which the cell count in assay [1] was determined as 391. Moreover, the inhibition in assay [1] was -9.9% (inactive); in assay [3], -93.3% (inactive); in assay [7], 6.11% (inactive); in assay [8], 19.5% (inactive). In addition, the inhibition of aggregation in assay [2] was 21.1% (inactive). The values for the nuclei count in assay [2] and in assay [3] were 91% and 69.8%, respectively. For the same compound, the fluorescence slope in assay [4] is -0.304 (inactive). Further, the NADPH fluorescence slope in assay [5] is 2.3e-05 (inactive). The slope in assay [6] was 0.00325 (inactive).

Take `Cn1c(=N)c(S(=O)(=O)c2ccccc2)cc2c(=O)n3ccccc3nc21`: the cell count in assay [1] was found to be 442. Also, the inhibition was -5.1% (inactive) in assay [1], -85.8% (inactive) in assay [3], -14.3% (inactive) in assay [7] and -10.5% (inactive) in assay [8]. Besides, the inhibition of aggregation in assay [2] was -1.9% (inactive). Besides, the nuclei count in assay [2] was 114%; in assay [3], 235%. Further, the fluorescence slope in assay [4] was -0.517 (inactive). Moreover, the NADPH fluorescence slope in assay [5] was -9.2e-06 (inactive). Moreover, the slope in assay [6] is 0.00488 (inactive).

`O=C(C(Cc1ccccc1)n1cccc1)N1CCCCCC1` (stereo not given): the cell count in assay [1] stood at 690. Further, the inhibition is -1.6% (inactive) in assay [1], -42.3% (inactive) in assay [3], 3.28% (inactive) in assay [7] and 25.3% (inactive) in assay [8]. The inhibition of aggregation in assay [2] is 8.2% (inactive). For the same compound, the results for the nuclei count in assay [2] and in assay [3] were 104% and 115%, respectively. For the same compound, in assay [4], the fluorescence slope is -0.517 (inactive). The NADPH fluorescence slope in assay [5] is -1.7e-05 (inactive). Moreover, the slope in assay [6] was 0.00572 (inactive).
